Assay results: PubChem BioAssay AID493205 (National Center for Advancing Translational Sciences (NCATS), 2011)
The list shows a part of the results. Inconclusive results are not listed. A number with no mark means an inactive call. Active and inactive are the calls of the source. Calls follow the shape of the dose curve; as a rule, active = well fitted inhibition curve with a large enough effect; inconclusive = small, poorly fitted or top-dose-only effect, or effect the other way; inactive = no such curve, though single readings can be large or run the other way.

biological target: Muscleblind-like protein 1 (Homo sapiens) (UniProt Q9NR56); test: qHTS Assay for Inhibitors of MBNL1-poly(CUG) RNA binding: Initial hit validation in AlphaScreen assay for MBNL1-(CUG)12 binding; details: AlphaScreen MBNL1-His / biotin-(CUG)12 binding; series mostly up to 57.7 µM; activity, negative = inhibition: at the top concentration
Sequence (Q9NR56 whole entry, looked up): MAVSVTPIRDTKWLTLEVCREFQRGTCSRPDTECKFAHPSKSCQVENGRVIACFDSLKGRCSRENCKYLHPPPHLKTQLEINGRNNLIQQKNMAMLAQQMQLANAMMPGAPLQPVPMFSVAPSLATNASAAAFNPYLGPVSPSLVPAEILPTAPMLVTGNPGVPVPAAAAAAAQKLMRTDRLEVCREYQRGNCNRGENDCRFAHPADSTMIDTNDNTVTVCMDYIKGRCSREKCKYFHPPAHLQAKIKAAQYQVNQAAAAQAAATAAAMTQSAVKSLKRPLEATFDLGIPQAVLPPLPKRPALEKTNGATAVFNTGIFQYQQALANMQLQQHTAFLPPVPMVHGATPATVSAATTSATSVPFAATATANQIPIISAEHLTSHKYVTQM
From the text: NIH Chemical Genomics Center [NCGC] NIH Molecular Libraries Probe Production Centers Network [MLPCN] MLPCN Grant: R03 MH087421-01 Assay Submitter (PI): Charles Thornton NCGC Assay Overview: Expanded CTG repeats in the 3' untranslated region of the DM protein kinase (DMPK) gene causes type I myotonic dystrophy (DM1). DM1 is a multi-systemic disease with a prevalence of 1/7000. Clinical features include myotonia, progressive muscle weakness and wasting, cardiac arrhythmia, insulin resistance, hypersomnolence, cataracts, and other symptoms. The pathogenic effect of expanded CTG repeats stems from deleterious effects of the mutant transcript. CUGexp mRNA accumulates in nuclear foci and sequesters proteins of the muscleblind family, of which MBNL1 is the most common family member in skeletal muscles. The binding interaction between MBNL1 and CUGexp tracts leads to deregulation of alternative splicing and is therefore a key molecular step in the pathogenesis of DM1. […]
NCGC Assay Protocol Summary: This is a proximity-based binding assay with MBNL1-His and Biotin-(CUG)12 RNA. […] The AC50 values were determined from concentration-response data modeled with the standard Hill equation Assay buffer: 20mM HEPES, 110mM KCl, 10mM NaCl, 2mM MgCl2, 2mM CaCl2, 5mM DTT, 0.1% BSA, 0.05% Tween 20 1536-well assay protocol for the MBNL1-(CUG)12 binding assay: (1) Add 2 ul/well 20nM MBNL1-His, 20nM Biotin-(CUG)12 (2) Add 23 nL compounds in DMSO solution. […] (3) Add 1 ul of Nickel-coated AlphaScreen acceptor beads (6.25 ng/ul final concentration) (4) Incubate 30 min at room temperature (5) Add 1 ul of Streptavidin-conjugated AlphaScreen donor beads (6.25 ng/ul final concentration) (6) Incubate 60 min at room temperature (7) Detect the assay plate in a EnVision plate reader (PerkinElmer) with AlphaScreen protocol Keywords: mytonic dystrophy type I, DM1, muscleblind like 1, MBNL1, CUG expansion, protein-RNA binding inhibitor, high throughput screening, MLSMR, MLSCN, NIH Roadmap, qHTS and NCGC

Row | Structure (SMILES) | activity, negative = inhibition [%] | Potency
1 | COc1cccc(NC(=O)Cn2cnc3sc(C)c(S(=O)(=O)N4CCN(C)CC4)c3c2=O)c1 | -4.19 | 
2 | CCOC(=O)c1c(C)[nH]c2c1-c1ccccc1C(=O)C2=O |  | 4.11 µM (active)
3 | COc1ccc(Cc2n[nH]c(=S)n2NC(=O)Nc2ccc(C)cc2)cc1 | -7.23 | 
